Growth inhibition, inhibition and outcome data for 21 compounds are collected here from PubChem BioAssay.

Unmarked numbers belong to inactive results. For part of these data: Entries with a potency or affinity are not part of this list. The source made the active and inactive calls. Unless noted, how the calls were made is not given here.

By inhibition is commonly meant the change of the read-out against control, counted positive when it falls.

The nature of assay [1]: antimalarial activity against Dd2 strain (AID 2302;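 active means growth inhibition above 50% at the single 2 µM test dose, taken to imply half-maximal potency below 2 µM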;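 further: 0% = DMSO untreated growth and 100% = chloroquine plus artemisinin killed control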). Particulars: P. falciparum Dd2 in RBCs, LDH growth readout, 72 h; at 2 µM; hits give high values.
Assay [2] can be described thus: human hepatoma cell viability loss – ATP luminescence, cytotoxicity control for P. falciparum antimalarial project, primary screen (AID 2303;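 active means inhibition above 50%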;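 further: 0% = DMSO wells and 100% = digitonin-killed cells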). Particulars: HepG2 viability, 24-48 h, at 10 µM, hits give high values.
Assay [3] deals with L-lactate dehydrogenase (Plasmodium falciparum (isolate CDC / Honduras)) (UniProt Q27743). The assay can be described thus: PfLDH activity inhibition – cell lysate, 3D7 strain, counter-screen for P. falciparum growth inhibition project (AID 2304).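 Further: 0% = vehicle and 100% = reference inhibitor.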 Particulars: P. falciparum 3D7 crude extract, LDH APAD/NBT absorbance; at 2 µM; hits give high values. On the technique in general: Counterscreens check selectivity or assay interference.

Assay [4] in a line: inhibition of 3D7 malaria parasite growth – strain 3D7 (AID 2306).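 Further: 0% = DMSO wells and 100% = chloroquine plus artemisinin control wells.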 Conditions: P. falciparum 3D7 erythrocytic growth, LDH absorbance, 72 h; at 2 µM; hits give high values.
The target of assay [5] is Calcium-dependent protein kinase 1 (Plasmodium falciparum (isolate 3D7)) (UniProt P62344). Kind of assay: PfCDPK1 kinase inhibitors, biochemical, TCAMS library (AID 1159585; cut-off not given, nearly all actives have IC50 up to about 0.98 µM;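 further: inhibitors leave more ATP so luminescence rises with inhibition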). Particulars: recombinant PfCDPK1, Kinase-Glo ATP depletion luminescence.
The target in assay [6] is Plasmodium falciparum protein kinase 6 (PK6, PF3D7_1337100) (UniProt Q8IDW1). The assay can be described thus: PfPK6 kinase inhibitors, biochemical, TCAMS library (AID 1159586). Conditions: recombinant PfPK6, Kinase-Glo ATP depletion luminescence. (Kinase-Glo measures the ATP left after a reaction by luminescence.)
In assay [7] the target is Protein kinase 7 (PK7), Plasmodium falciparum 3D7 (PF3D7_0213400) (UniProt Q7YTF7). The assay can be described thus: inhibition of Plasmodium PK7 catalytic activity – biochemical, TCAMS antimalarial set, Kinase-Glo luminescence (AID 1159587). Conditions: recombinant PfPK7, Kinase-Glo ATP depletion luminescence.
Assay [8] addresses Calcium-dependent protein kinase 4 (Plasmodium falciparum (isolate 3D7)) (UniProt Q8IBS5). Kind of assay: PfCDPK4 kinase inhibitors, biochemical, TCAMS library (AID 1159588; cut-off not given, nearly all actives have IC50 up to about 0.91 µM). Conditions: recombinant PfCDPK4, Kinase-Glo ATP depletion luminescence.

Calcium-dependent protein kinase 1 (Plasmodium falciparum (isolate 3D7)), sequence (P62344 whole entry, looked up): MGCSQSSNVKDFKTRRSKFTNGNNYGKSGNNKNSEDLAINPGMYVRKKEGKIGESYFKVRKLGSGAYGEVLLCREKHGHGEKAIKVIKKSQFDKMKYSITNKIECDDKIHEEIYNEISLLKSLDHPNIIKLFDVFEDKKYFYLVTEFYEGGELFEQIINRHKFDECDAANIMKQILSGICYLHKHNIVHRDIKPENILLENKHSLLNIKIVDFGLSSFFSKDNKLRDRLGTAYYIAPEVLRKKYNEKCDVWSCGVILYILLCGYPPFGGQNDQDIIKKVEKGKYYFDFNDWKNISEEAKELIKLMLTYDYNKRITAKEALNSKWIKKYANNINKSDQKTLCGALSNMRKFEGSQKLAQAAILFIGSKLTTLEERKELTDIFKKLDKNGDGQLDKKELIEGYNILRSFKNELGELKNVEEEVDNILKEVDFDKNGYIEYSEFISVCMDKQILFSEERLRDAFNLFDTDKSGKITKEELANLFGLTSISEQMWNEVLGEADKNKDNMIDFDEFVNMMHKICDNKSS
Calcium-dependent protein kinase 4 (Plasmodium falciparum (isolate 3D7)), sequence (Q8IBS5 whole entry, looked up): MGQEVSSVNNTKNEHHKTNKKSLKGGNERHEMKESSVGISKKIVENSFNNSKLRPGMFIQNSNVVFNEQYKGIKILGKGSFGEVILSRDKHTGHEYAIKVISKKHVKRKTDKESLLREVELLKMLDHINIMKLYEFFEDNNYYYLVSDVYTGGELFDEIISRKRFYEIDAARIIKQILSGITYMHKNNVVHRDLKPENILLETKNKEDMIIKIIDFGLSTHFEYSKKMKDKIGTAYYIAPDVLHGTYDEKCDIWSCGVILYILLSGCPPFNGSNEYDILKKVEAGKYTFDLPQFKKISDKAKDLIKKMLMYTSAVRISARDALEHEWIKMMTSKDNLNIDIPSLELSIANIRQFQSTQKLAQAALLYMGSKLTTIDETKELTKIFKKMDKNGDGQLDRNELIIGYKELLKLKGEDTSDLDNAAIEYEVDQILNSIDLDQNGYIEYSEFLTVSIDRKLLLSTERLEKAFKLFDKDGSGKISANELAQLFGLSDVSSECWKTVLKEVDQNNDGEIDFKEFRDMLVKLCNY
L-lactate dehydrogenase (Plasmodium falciparum (isolate CDC / Honduras)), sequence (Q27743 whole entry, looked up): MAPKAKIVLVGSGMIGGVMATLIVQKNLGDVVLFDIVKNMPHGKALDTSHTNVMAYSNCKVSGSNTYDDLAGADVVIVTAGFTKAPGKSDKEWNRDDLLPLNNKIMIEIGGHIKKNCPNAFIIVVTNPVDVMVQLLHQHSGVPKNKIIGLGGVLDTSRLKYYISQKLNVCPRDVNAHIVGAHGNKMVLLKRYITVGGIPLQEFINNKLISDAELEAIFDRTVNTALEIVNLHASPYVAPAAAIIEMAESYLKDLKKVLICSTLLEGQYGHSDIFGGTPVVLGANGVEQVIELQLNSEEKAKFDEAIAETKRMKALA
Plasmodium falciparum protein kinase 6 (PK6, PF3D7_1337100), sequence (Q8IDW1 1-305): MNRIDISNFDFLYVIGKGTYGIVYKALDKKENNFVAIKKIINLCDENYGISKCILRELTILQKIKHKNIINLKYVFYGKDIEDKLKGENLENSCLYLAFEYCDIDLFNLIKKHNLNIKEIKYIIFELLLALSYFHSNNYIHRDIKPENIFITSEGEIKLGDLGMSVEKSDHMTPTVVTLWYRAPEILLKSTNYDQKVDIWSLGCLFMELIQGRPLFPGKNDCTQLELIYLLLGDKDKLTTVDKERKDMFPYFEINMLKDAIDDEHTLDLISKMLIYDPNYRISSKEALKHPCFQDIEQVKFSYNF
Protein kinase 7 (PK7), Plasmodium falciparum 3D7 (PF3D7_0213400), sequence (Q7YTF7 1-343): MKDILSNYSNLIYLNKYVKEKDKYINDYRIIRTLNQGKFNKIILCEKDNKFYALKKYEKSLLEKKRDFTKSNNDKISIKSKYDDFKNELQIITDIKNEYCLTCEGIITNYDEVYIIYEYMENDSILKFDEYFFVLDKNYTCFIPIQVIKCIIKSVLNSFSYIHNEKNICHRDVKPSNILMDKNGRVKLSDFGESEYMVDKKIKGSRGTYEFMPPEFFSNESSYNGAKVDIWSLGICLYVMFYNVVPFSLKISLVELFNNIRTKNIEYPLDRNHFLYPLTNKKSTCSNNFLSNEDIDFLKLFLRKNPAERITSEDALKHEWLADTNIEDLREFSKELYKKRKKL

As for `CN1CCN(c2ccnc3ccc(NC(=O)Nc4ccc(Cl)cc4)cc23)CC1`, the growth inhibition in assay [1] was 99% (active); in assay [4] it was 103% (active). The inhibition was 11% in assay [2] and 0% in assay [3]. The result in assay [5], in assay [6], in assay [7] and in assay [8] was inactive.

Regarding `Cc1ccc(CNC(=O)[C@H](CCCN)Nc2nc(NCC3CCCCC3)ncc2C)cc1`, the growth inhibition in assay [1] is 5%; in assay [4], 92% (active). Further, the inhibition was 1% in assay [2] and 3% in assay [3]. The outcome in assay [5], in assay [6], in assay [7] and in assay [8] was inactive.

On to `CN1CCN(c2ccnc3ccc(NC(=O)Nc4cccc5c(C#N)cccc45)cc23)CC1`, for which the growth inhibition was 40% in assay [1] and 91% (active) in assay [4]. For the same compound, the inhibition is -6% in assay [2] and 8% in assay [3]. The result in assay [5], in assay [6], in assay [7] and in assay [8] was inactive.

In the case of `Cc1cccc2nc(C(=O)Nc3nc(CN4CCC(C)CC4)cs3)cn12`, the results for the growth inhibition in assay [1] and in assay [4] were 80% (active) and 94% (active), respectively. In addition, the inhibition in assay [2] was -27%; in assay [3] it was 0%. The result in assay [5], in assay [6], in assay [7] and in assay [8] was inactive.

Turning to `N#Cc1cccc(NC(=O)Nc2cccc(-c3cccc(-c4nc5ccc(F)cc5[nH]4)c3)c2)c1`, the growth inhibition was 66% (active) in assay [1] and 102% (active) in assay [4]. Besides, the results for the inhibition in assay [2] and in assay [3] were 60% (active) and 0%, respectively. Also, the outcome in assay [5], in assay [6], in assay [7] and in assay [8] was inactive.

Consider `O=C(NC1CCC1)C1CCN(C(c2ccccc2)c2cc(F)cc(F)c2)CC1` (stereo not drawn), for which the figures for the growth inhibition in assay [1] and in assay [4] were 72% (active) and 94% (active), respectively. Also, the inhibition is 0% in assay [2] and -2% in assay [3]. Further, the outcome in assay [5], in assay [6], in assay [7] and in assay [8] was inactive.

Turning to `CC(=O)Nc1sc(C)c(C)c1CN1CCc2ccccc2C1`, the growth inhibition is 94% (active) in assay [1] and 93% (active) in assay [4]. The inhibition in assay [2] was -8%; in assay [3], 1%. Besides, the outcome in assay [5], in assay [6], in assay [7] and in assay [8] was inactive.

As to `O=C1CCCC1Sc1nc2ccccc2c(=O)n1-c1ccc(Cl)c(Cl)c1` (stereo not drawn), the growth inhibition in assay [1] is 42%; in assay [4], 97% (active). Moreover, the inhibition in assay [2] is 10%; in assay [3], 0%. Besides, the result in assay [5], in assay [6], in assay [7] and in assay [8] was inactive.

Regarding `CNC(=O)c1cnc(Nc2ccc(OCC(O)CN(C)C)cc2)nc1Nc1cccc(OC(C)C)c1` (stereo not drawn), the growth inhibition in assay [1] is 100% (active); in assay [4], 103% (active). In addition, the figures for the inhibition in assay [2] and in assay [3] were 21% and 1%, respectively. Besides, the result in assay [5], in assay [6], in assay [7] and in assay [8] was inactive.

As for `Cc1ccc2nc(C)cc(NN=Cc3ccc(Cl)cc3)c2c1`, the growth inhibition is 35% in assay [1] and 102% (active) in assay [4]. The results for the inhibition in assay [2] and in assay [3] were -9% and 6%, respectively. For the same compound, the outcome in assay [5], in assay [6], in assay [7] and in assay [8] was inactive.

In the case of `CC(CN1CCN(C)CC1)C(=O)Nc1ccc(-c2csc(-c3nc4ccccc4[nH]3)c2)cc1` (stereo not drawn), the figures for the growth inhibition in assay [1] and in assay [4] were 26% and 93% (active), respectively. Besides, the values for the inhibition in assay [2] and in assay [3] were 15% and -4%, respectively. Moreover, the result in assay [5], in assay [6], in assay [7] and in assay [8] was inactive.

On to `CCCCNCc1ccc(-c2nc(CN(CCCn3ccnc3)C(=O)N[C@@H]3C[C@H]3c3ccccc3)cs2)cc1`, for which the growth inhibition in assay [1] was 34%; in assay [4], 100% (active). Moreover, the inhibition in assay [2] is 21%; in assay [3] it was 3%. For the same compound, the outcome in assay [5], in assay [6], in assay [7] and in assay [8] was inactive.

`CN(C)CCCOc1ccc(CN2CC[C@H](NC(=O)c3ccc(Cl)c(Cl)c3)C2)cc1Cl`: the growth inhibition in assay [1] is 35%; in assay [4], 100% (active). Further, the inhibition in assay [2] is 65% (active); in assay [3] it was 1%. In addition, the result in assay [5], in assay [6], in assay [7] and in assay [8] was inactive.

For the compound `CN1CCN(CC(O)CNC(=O)Nc2ccc(Cl)cc2)CC1` (stereo not drawn), the growth inhibition in assay [1] was 98% (active); in assay [4], 99% (active). Further, the figures for the inhibition in assay [2] and in assay [3] were 1% and -3%, respectively. The result in assay [5], in assay [6], in assay [7] and in assay [8] was inactive.

As for `O=C(C(=O)c1ccc(Nc2ccnc3cc(-c4ccccn4)ccc23)cc1)c1ccccc1`, the values for the growth inhibition in assay [1] and in assay [4] were 34% and 93% (active), respectively. Also, the figures for the inhibition in assay [2] and in assay [3] were 22% and -4%, respectively. For the same compound, the result in assay [5], in assay [6], in assay [7] and in assay [8] was inactive.

In the case of `CN1CCN(c2ccc(-c3cc(-c4cc(F)c(F)c(F)c4)cnc3N)cc2)CC1`, the growth inhibition in assay [1] was 12%; in assay [4], 88% (active). In addition, the results for the inhibition in assay [2] and in assay [3] were 58% (active) and -4%, respectively. In addition, the outcome in assay [5], in assay [6], in assay [7] and in assay [8] was inactive.

Consider `CC(=O)Nc1ccc(C(=O)Nc2cccc(-c3ccc(-c4nc5ccc(C(F)(F)F)cc5[nH]4)cc3)c2)cn1`, for which the growth inhibition in assay [1] was 100% (active); in assay [4] it was 101% (active). In addition, the figures for the inhibition in assay [2] and in assay [3] were 46% and -3%, respectively. Also, the outcome in assay [5], in assay [6], in assay [7] and in assay [8] was inactive.

`O=C(Nc1ccc(S(=O)(=O)N2CCCC2)cc1)c1cc(-c2cccnc2)nc2ccc(Cl)cc12`: the growth inhibition was 95% (active) in assay [1] and 97% (active) in assay [4]. Also, the results for the inhibition in assay [2] and in assay [3] were 4% and -6%, respectively. In addition, the outcome in assay [5], in assay [6], in assay [7] and in assay [8] was inactive.

For `CCNc1cc(C)nc(Nc2ccc(NC(=O)c3ccccc3Br)cc2)n1`, the growth inhibition is 56% (active) in assay [1] and 100% (active) in assay [4]. In addition, the inhibition in assay [2] was 46%; in assay [3] it was -3%. The result in assay [5], in assay [6], in assay [7] and in assay [8] was inactive.

With `COc1cc(Nc2ccnc3ccc(C(C)(C)C)cc23)cc(OC)c1OC`, the growth inhibition in assay [1] was 80% (active); in assay [4], 100% (active). The inhibition in assay [2] is 12%; in assay [3], 1%. Moreover, the result in assay [5], in assay [6], in assay [7] and in assay [8] was inactive.

Regarding `CC(Cc1ccc(NS(=O)(=O)c2ccc(CC(C)NCCc3cccc(Cl)c3)cc2)cc1)NCCc1cccc(Cl)c1` (stereo not drawn), the growth inhibition in assay [1] was 38%; in assay [4] it was 100% (active). Besides, the inhibition in assay [2] is 12%; in assay [3] it was 4%. Moreover, the outcome in assay [5], in assay [6], in assay [7] and in assay [8] was inactive.
